Test [1] in a line: Nuclear factor erythroid 2-related factor 2/antioxidant responsive element (Nrf2/ARE) small molecule agonists: luciferase reporter gene qHTS assay in human keratinocytes (AID 1919969). Note: nearly all actives have a fitted effect of over 35% in size. Note: potency is the fitted concentration of half-maximal effect. Background: Reporter assays use an easily measured gene product as a stand-in for the process of interest.
In test [2] the target is Gonadotropin-releasing hormone receptor (Homo sapiens) (UniProt P30968). Kind of test: Human gonadotropin-releasing hormone receptor (GnRHR) small molecule agonists, calcium flux assay in GnRHR-HEK293 cells (AID 1920063). Note: nearly all actives have a fitted effect of over 35% in size. The procedure, abridged:
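We seeded human GnRHR-expressing HEK293 cells for 18 hours, loaded them with calcium dye for an hour at 37 C, added test compounds, and recorded fluorescence intensity kinetically for three minutes.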
(In general: Calcium flux is commonly read through the fluorescence of an indicator in the cells.)

Test [3] addresses KiSS-1 receptor (Homo sapiens) (UniProt Q969F8). As to the kind of experiment: Human kisspeptin (KISS1R) small molecule agonists, calcium flux assay in KISS1R-HEK293 cells (AID 1920064; active = well fitted activation curve with a large enough effect in the repeat runs). The procedure, abridged: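 Kinetic calcium assay, 1 s sampling over 3 min at Ex/Em 480/540, in HEK293 cells engineered with human KISS1R; compounds delivered in DMSO after 1 h dye loading.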
Test [4] is described as follows: G protein-coupled receptor (GPCR) small molecule agonists, calcium flux assay: HEK293 wild type cell line counter screen (AID 1920065). In outline:
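Calcium-sensitive dye, loaded 1 h at 37 C into cells cultured 18 h, reports compound-evoked calcium release as fluorescence (Ex/Em 480/540), measured over 3 min. Agonist mode; 15-point titrations, triplicate.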

The nature of test [5]: p53 small molecule agonists, cell-based qHTS assay with human liver microsomes (AID 1963577). In outline: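 Cells carrying a p53-responsive bla reporter were rested 5 h (37 C, 5% CO2) before compound transfer. Human liver microsomes plus NADPH, 0.5 mg/mL final apiece, supplied metabolism during the 16 h 37 C exposure.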
On the technique in general: qHTS replaces the single test concentration by a dilution series.

Test [6] can be described thus: p53 small molecule agonists, cell-based qHTS assay with rat liver microsomes (AID 1963578). In outline: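 Fluorescence from a beta-lactamase reporter under a p53 response element was measured after cells had been incubated 16 h at 37 C with test compound and rat liver microsomes plus NADPH (0.5 mg/mL final each).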
Test [7] in a line: p53 small molecule agonists, cell-based qHTS assay: qHTS cell viability counter screen (AID 1963581). Note: nearly all actives have a fitted effect of over 45% in size. In outline: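 Following 5 h attachment, HCT-116 p53RE-bla cells took up compound for 16 h at 37 C; the reporter was read with B/G FRET substrate (2 h RT), and viability then via CellTiter-Glo ATP luminescence.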
Test [8] can be described thus: p53 small molecule agonists, cell-based qHTS assay (AID 1963582; active = well fitted activation curve with a large enough effect in the signal ratio in the repeat runs, not every such curve was filed as active; the % refers to the signal ratio). In outline: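 In this cell-based concentration-response screen, a p53 response element drives beta-lactamase; cells received DMSO-borne compounds after 5 h culture and were incubated a further 16 h before FRET substrate development.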
The target in test [9] is 5-hydroxytryptamine receptor 2A (Homo sapiens) (UniProt P28223). Kind of test: 5-hydroxytryptamine receptor 2A (HTR2A) small molecule antagonists, cell-based qHTS assay (AID 1963586). Note: nearly all actives have a fitted effect of over 45% in size. Note: potency is the fitted concentration of half-maximal effect. The procedure, abridged:
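Antagonist-mode intracellular calcium assay: DOI (4 nM) added after 5 min compound pre-incubation at room temperature to dye-loaded HTR2A-CHO cells. Fluorescence followed for 3 min, sampled every second.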

For test [10] the target is unchanged. As to the kind of experiment: 5-hydroxytryptamine receptor 2A (HTR2A) small molecule agonists, cell-based qHTS assay (AID 1963587). Note: nearly all actives have a fitted effect of over 30% in size. Note: potency is the fitted concentration of half-maximal effect. The procedure, abridged:
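HTR2A-CHO cells, plated 18 h at 37 C/5% CO2, dye-loaded 1 h at 37 C; compounds in DMSO added by pin tool (agonist mode). Intracellular calcium flux read as kinetic fluorescence on FDSS over 2 min at 1 s intervals.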

Test [11] has as its target Muscarinic acetylcholine receptor M1 (Homo sapiens) (UniProt P11229). As to the kind of experiment: Cholinergic receptor muscarinic 1 (CHRM1) small molecule antagonists, cell-based qHTS assay (AID 1963588). Note: nearly all actives have a fitted effect of over 40% in size. In outline: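 CHRM1-CHO calcium-flux assay, antagonist mode. Cells were seeded 18 h, dye-loaded 1 h at 37 C and given compound for 5 min at RT, then acetylcholine was added at 50nM. FDSS fluorescence was read 3 min; 15 concentrations, three runs.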

Test [12] is described as follows: cAMP Responsive Elements (CRE) small molecule agonists, cell-based qHTS assay (AID 1963590). In outline:
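A CRE-responsive beta-lactamase reporter in HEK 293T cells was used. Treatment ran 3 h at 37 C; detection used LiveBLAzer B/G FRET substrate for 2 h at room temperature.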

A short description of test [13]: cAMP Responsive Elements (CRE) small molecule antagonists, cell-based qHTS assay (AID 1963591; active = well fitted inhibition curve with a large enough effect in the signal ratio in the repeat runs, not every such curve was filed as active; the % refers to the signal ratio). The procedure, abridged:
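HEK293T cells carrying a CRE-driven beta-lactamase reporter receive compound and NKH477 (0.25 uM final) for 3 h. Fluorescence from LiveBLAzer B/G FRET substrate is read after 2 h at room temperature.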

Test [14] addresses Beta-2 adrenergic receptor (Homo sapiens) (UniProt P07550). As to the kind of experiment: Adrenergic beta2 receptor (ADRB2) small molecule antagonists, cell-based qHTS assay (AID 1963592). Note: series mostly up to about 92 µM; nearly all actives have a fitted effect of over 50% in size. The procedure, abridged:
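Cells (CHO, stable ADRB2 overexpression) incubated 18-20hr at 37C; compounds added from DMSO; agonist mix (1nM isoproterenol, 100uM IBMX, 25uM Ro-20-1724) added; 0.5hr RT; d2-cAMP and anti-cAMP-cryptate added; 1hr RT; 665/615 nm read.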

The target is the same in test [15]. As to the kind of experiment: Adrenergic beta2 receptor (ADRB2) small molecule agonists, cell-based qHTS assay (AID 1963593).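 Note: CHO cells stably overexpressing human ADRB2.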 In outline:
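CHO cells stably over-expressing ADRB2 were plated overnight at 37C, then dosed with compounds plus a stimulation mix containing 100uM IBMX and 25uM Ro-20-1724 for 0.5hr at room temperature. cAMP was measured by HTRF competition, 1hr.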

The target in test [16] is D(2) dopamine receptor (Homo sapiens) (UniProt P14416). As to the kind of experiment: Dopamine D2 receptor (DRD2) small molecule agonists, cell-based qHTS assay (AID 1963594). Note: nearly all actives have a fitted effect of over 35% in size. In outline: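 HEK293 cells stably expressing DRD2 were cultured 24 h at 37 C, then given Ro20-1724 (0.1 mM final) and compounds for 10 min at room temperature. NKH477 (200nM) was then added for 30 min. cAMP was read by HTRF.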
Sequence of D(2) dopamine receptor (Homo sapiens) (P14416 whole entry, looked up): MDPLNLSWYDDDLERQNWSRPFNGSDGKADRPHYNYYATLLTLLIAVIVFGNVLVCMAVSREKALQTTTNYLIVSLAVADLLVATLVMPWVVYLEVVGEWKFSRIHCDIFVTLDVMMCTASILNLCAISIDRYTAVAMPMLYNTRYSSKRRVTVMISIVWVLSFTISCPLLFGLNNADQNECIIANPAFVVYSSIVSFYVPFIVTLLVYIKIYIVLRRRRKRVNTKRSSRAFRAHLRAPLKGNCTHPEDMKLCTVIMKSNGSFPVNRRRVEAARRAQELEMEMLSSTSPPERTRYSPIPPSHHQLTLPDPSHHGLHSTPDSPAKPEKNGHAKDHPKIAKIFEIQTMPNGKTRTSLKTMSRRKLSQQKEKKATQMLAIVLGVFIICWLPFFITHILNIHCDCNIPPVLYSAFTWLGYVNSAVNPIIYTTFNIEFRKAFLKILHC

Test [17] has the same target. As to the kind of experiment: Dopamine D2 receptor (DRD2) small molecule antagonists, cell-based qHTS assay (AID 1963595; active = well fitted inhibition curve with a large enough effect in the signal ratio in the repeat runs, with a control signal flat; the % refers to the signal ratio; note: potency is the fitted concentration of half-maximal effect). In outline: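 HTRF cAMP read-out at 665 and 620 nm emission (340 nm excitation). Antagonist mode: compounds were tested against 12 nM quinpirole in DRD2-HEK293 cells, with 200 nM NKH477 raising cAMP and 0.1 mM Ro20-1724 blocking its breakdown.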

The nature of test [18]: p53 small molecule agonists, cell-based qHTS assay with rat liver microsomes: qHTS cell viability counter screen (AID 1963580). Note: nearly all actives have a fitted effect of over 45% in size. In outline:
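In HCT-116 cells carrying a p53 response element-bla reporter, compounds were metabolically activated in situ by rat liver microsomes with NADPH over 16 h. Cell ATP content then served as the cytotoxicity measure.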

Test [19] concerns the target Muscarinic acetylcholine receptor M1 (Homo sapiens) (UniProt P11229). Kind of test: Cholinergic receptor muscarinic 1 (CHRM1) small molecule agonists, cell-based qHTS assay (AID 1963589). Note: nearly all actives have a fitted effect of over 35% in size. In outline: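 Measures agonist-induced intracellular calcium rise. Stable human CHRM1 CHO line, 1 h dye load at 37 C, compounds from DMSO, kinetic fluorescence read.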

A number with no mark means an inactive call. Records with an inconclusive call do not appear. The source made the active and inactive calls. Unless noted, calls come from the whole dose curve.
% is set by controls: 0 for no effect and ±100 for the full control effect.

Sequence of Muscarinic acetylcholine receptor M1 (Homo sapiens) (P11229 whole entry, looked up): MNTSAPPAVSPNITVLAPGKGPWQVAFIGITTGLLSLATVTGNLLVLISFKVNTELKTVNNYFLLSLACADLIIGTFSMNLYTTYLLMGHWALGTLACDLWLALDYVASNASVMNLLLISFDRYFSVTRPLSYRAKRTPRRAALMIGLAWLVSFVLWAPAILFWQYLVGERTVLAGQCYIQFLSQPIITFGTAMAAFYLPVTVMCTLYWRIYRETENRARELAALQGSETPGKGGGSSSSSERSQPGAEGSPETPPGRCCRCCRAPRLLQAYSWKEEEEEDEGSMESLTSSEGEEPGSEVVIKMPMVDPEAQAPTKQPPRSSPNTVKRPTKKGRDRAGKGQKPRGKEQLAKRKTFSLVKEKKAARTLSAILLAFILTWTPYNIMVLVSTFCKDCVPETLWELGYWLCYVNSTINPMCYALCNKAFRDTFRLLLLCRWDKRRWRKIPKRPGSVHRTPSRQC
Sequence of Beta-2 adrenergic receptor (Homo sapiens) (P07550 whole entry, looked up): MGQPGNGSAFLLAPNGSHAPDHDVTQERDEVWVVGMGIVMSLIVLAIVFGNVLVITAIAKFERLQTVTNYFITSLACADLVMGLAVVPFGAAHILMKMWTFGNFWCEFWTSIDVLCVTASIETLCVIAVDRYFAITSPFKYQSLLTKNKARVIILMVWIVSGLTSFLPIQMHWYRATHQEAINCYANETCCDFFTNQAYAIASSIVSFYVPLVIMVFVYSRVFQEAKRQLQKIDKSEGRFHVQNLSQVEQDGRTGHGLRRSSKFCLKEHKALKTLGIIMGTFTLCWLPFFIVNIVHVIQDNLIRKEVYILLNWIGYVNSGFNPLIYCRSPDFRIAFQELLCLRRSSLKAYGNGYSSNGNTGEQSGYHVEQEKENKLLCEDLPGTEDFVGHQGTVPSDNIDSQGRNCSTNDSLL
Sequence of KiSS-1 receptor (Homo sapiens) (Q969F8 whole entry, looked up): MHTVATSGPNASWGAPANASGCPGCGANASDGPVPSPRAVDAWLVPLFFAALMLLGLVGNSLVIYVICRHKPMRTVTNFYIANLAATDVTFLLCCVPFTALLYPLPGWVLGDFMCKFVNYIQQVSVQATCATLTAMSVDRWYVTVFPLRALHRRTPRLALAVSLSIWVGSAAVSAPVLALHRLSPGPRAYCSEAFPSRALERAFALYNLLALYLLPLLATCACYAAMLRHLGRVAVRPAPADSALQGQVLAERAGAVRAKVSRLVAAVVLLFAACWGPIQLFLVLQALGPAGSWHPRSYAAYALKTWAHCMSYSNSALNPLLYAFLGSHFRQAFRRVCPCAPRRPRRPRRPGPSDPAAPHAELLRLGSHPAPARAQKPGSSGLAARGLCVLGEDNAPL
Sequence of Gonadotropin-releasing hormone receptor (Homo sapiens) (P30968 whole entry, looked up): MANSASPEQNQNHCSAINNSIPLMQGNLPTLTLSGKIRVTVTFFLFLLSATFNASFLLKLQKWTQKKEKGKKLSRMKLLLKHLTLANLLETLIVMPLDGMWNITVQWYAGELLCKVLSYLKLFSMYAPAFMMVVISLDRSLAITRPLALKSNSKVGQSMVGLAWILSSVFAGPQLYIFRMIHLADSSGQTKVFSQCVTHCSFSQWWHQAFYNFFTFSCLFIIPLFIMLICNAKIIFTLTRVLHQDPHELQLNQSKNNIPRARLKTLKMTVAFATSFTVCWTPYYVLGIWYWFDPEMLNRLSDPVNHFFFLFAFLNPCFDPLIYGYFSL
Sequence of 5-hydroxytryptamine receptor 2A (Homo sapiens) (P28223 whole entry, looked up): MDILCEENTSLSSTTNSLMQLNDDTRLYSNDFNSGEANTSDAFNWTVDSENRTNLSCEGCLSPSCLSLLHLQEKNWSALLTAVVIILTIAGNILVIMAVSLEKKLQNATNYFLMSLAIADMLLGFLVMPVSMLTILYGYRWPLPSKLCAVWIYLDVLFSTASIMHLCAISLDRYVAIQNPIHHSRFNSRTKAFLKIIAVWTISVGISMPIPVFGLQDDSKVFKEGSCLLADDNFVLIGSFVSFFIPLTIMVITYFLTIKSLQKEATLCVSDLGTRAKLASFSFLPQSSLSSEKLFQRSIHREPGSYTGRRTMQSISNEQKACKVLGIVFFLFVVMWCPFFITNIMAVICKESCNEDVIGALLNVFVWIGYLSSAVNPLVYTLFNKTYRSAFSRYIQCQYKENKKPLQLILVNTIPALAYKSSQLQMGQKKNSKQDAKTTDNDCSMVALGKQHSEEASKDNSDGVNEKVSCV

Regarding `O=C1CCC/C=C\CCCCCCCCCC1`, in test [1], the Potency is 54.5 µM (active). In addition, the Potency entry in test [2], in test [3], in test [4], in test [5], in [6] and in [7] was “inactive” each time. The Potency entry in test [8], in [9], in test [10], in test [11], in test [12] and in [13] was “inactive” in each case. For the same compound, the Potency result in test [14], in test [15], in test [16] and in test [17] was “inactive” each time.

In the case of `C[C@]12CC[C@@H]3c4ccc(O)cc4CC[C@H]3[C@@H]1CC[C@@H]2OC(=O)CCC1CCCC1`, the Potency result in [1], in test [2], in test [3], in test [4], in test [5] and in [6] was “inactive” throughout. Also, the Potency result in test [18], in test [7], in test [8], in test [10], in test [11] and in test [19] was “inactive” in each case. Besides, the Potency result in [12], in test [13], in test [14], in test [15] and in test [16] was “inactive” in each case.

As for `CN(C)[C@@H](CCOc1cccc2ccccc12)c1ccccc1`, the Potency result in [1], in [2], in test [3], in [4], in test [5] and in test [6] was “inactive” in each case. Moreover, the Potency entry in test [18], in test [7], in [8], in test [19], in [12] and in test [14] was “inactive” in each case. Further, the Potency entry in test [17] was “inactive”. Moreover, the Potency is 3.26 µM (active) in test [9] and 10.7 µM (active) in [10].

As for `COC(=O)Nc1nc2ccc(C(=O)c3cccs3)cc2[nH]1`, in test [1], the Potency was 2.66 µM (active). In addition, the Potency result in [2], in test [3], in test [4], in test [5], in test [6] and in [13] was “inactive” throughout. For the same compound, the Potency entry in test [14], in test [16] and in test [17] was “inactive” throughout.

Consider `COc1cc2ncnc(Nc3ccc(F)c(Cl)c3)c2cc1OCCCN1CCOCC1`, for which the Potency entry in test [1], in test [2], in test [3], in test [4], in [5] and in test [6] was “inactive” in each case. Further, the Potency result in [18], in [9], in [10], in test [11], in [19] and in test [14] was “inactive” throughout. Further, the Potency entry in [15] and in test [16] was “inactive” throughout. Further, in test [17], the Potency is 29.8 µM (active).

On to `CCCOc1ccc2nc(NC(=O)OC)[nH]c2c1`, for which, in test [1], the Potency is 7.5 µM (active). Besides, the Potency entry in test [2], in test [3], in test [4], in test [5], in [6] and in test [18] was “inactive” in each case. In addition, the Potency entry in test [9], in [11], in [19], in test [13], in test [14] and in test [16] was “inactive” in each case. For the same compound, in test [17], the Potency entry was “inactive”.

As for `CCC(Cl)C(Cl)C(Cl)CC(Cl)C(Cl)C(C)Cl` (centres undefined), in test [1], the Potency was 48.6 µM (active). Also, the Potency entry in test [2], in [3], in test [4], in [5], in test [6] and in test [18] was “inactive” in each case. For the same compound, the Potency result in test [8], in test [9], in test [10], in test [11], in [19] and in test [12] was “inactive” each time. Further, the Potency result in test [13], in test [14], in [15], in test [16] and in test [17] was “inactive” in each case.

On to `CN1CCN(c2cc3c(nn2)Oc2ccccc2N3C)CC1`, for which the activity, positive = activation in test [1] is 17.2% [at 19 µM]. Also, in test [2], the activity change is -0.362% [at 11.8 µM, stronger effect = higher value]. Also, the activation in test [3] is -0.078% [at 15.8 µM]; in test [4], -0.0481% [at 11.8 µM]; in [5], -1.74% [at 13.5 µM]; in test [6], 0.736% [at 13.6 µM]; in test [8], 6.54% [at 13.5 µM]; in [10], -12.8% [at 15.9 µM]. Besides, the activation was 3.18% [at 15.8 µM] in test [19], 1.47% [at 19 µM] in test [12], 4.93% [at 19 µM] in test [15] and 11.1% [at 19 µM] in test [16]. In addition, the activity change, negative = cytotoxicity was 0.69% [at 13.5 µM] in [18] and -9.68% [at 13.5 µM] in test [7]. Besides, the activity, negative = inhibition in test [11] is -12.9% [at 12.6 µM]. Moreover, the activity change, negative = inhibition in test [13] was 0.639% [at 18.9 µM]; in test [14], 3.6% [at 19 µM]; in test [17], -3.28% [at 18.9 µM].

These data come from PubChem BioAssay (Tox21).
